Results on 25 molecules are retold here after PubChem BioAssay (EPA / NIEHS).

Test [1] can be described thus: CCTE_Harrill_HTTr_Viability_MCF7: CCTE's 6-hour Cell Viability Assessment for the High-Throughput Transcriptomics (HTTr) Platform, in MCF-7 cells cultured in DMEM + 10% fetal bovine serum, Harrill Lab (AID 2284010). In short, it runs like this: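 Propidium iodide exclusion, imaged by high-content analysis, gauged viability after a six-hour exposure across eight concentrations. Cells were MCF-7 grown in DMEM with 10% fetal bovine serum; fits run in both directions against DMSO.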

Test [2] is described as follows: CCTE_Harrill_HTTr_Apoptosis_MCF7: CCTE's 6-hour Apoptosis Assessment for the High-Throughput Transcriptomics (HTTr) Platform, in MCF-7 cells cultured in DMEM + 10% fetal bovine serum, Harrill Lab (AID 2284011). In short, it runs like this: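 MCF-7 (DMEM + 10% FBS), 384-well; 8-pt dilution series, 6 h chemical exposure; caspase-3/7 activation via CellEvent Caspase 3/7 Green, HCI; bidirectional fit vs DMSO.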

Test [3] in a line: CCTE_Shafer_MEA_acute_spike_number: CCTE's Neural Acute Assay for Total Number of Spikes, Shafer Lab (AID 2284008).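 As to AC50: curve fitted for decrease in spike count so AC50 reflects inhibitors.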 In short, it runs like this: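 Read-out is the total spike count over 40 min, expressed as percent change from each well's own pre-treatment baseline and fitted in the loss direction against DMSO. Rat cortical neurons were exposed at 0.03-40 uM on DIV 13 or 15.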

Test [4] is described as follows: CCTE_Shafer_MEA_acute_firing_rate_mean: CCTE's Neural Acute Assay for Mean Firing Rate, Shafer Lab (AID 2284009).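 Also: analyzed for loss of signal so actives lower firing rate relative to DMSO.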 In short, it runs like this: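 Primary rat cortical neurons on 16-electrode MEA wells were exposed on DIV 13 or 15 to compound (0.03-40 uM). Spike counts per recording time, averaged over electrodes, were compared between 40-min baseline and 40-min post-exposure recordings as percent change.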

Test [5] can be described thus: CCTE_Shafer_MEA_acute_burst_number: CCTE's Neural Acute Assay for Single-Electrode Bursts, Shafer Lab (AID 2284013). In outline:
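Primary rat cortical neurons on 16-electrode MEA wells, DIV 13 or 15, exposed to compound (0.03-40 uM; ≥3 wells); 40-min recordings at 37 C before and after treatment. Burst count expressed as percent change from baseline, DMSO as negative control.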

The nature of test [6]: CCTE_Shafer_MEA_acute_burst_duration_mean: CCTE's Neural Acute Assay for Mean Burst Duration, Shafer Lab (AID 2284014).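 Also: hits are decreases in mean burst duration relative to DMSO controls.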 In outline: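 Mean burst duration was compared between a 40 min baseline and a 40 min recording in the presence of compound (0.03-40 uM, 37 C), giving percent change per well. Cultures were rat cortical neurons at DIV 13 or 15; wells needed ≥10 active electrodes.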

Test [7] is described as follows: CCTE_Shafer_MEA_acute_per_burst_spike_number_mean: CCTE's Neural Acute Assay for Average Number of Spikes Per Burst, Shafer Lab (AID 2284015).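 Also: hits are decreases in mean spikes per burst versus baseline.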 In outline: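 Read-out: percent change in mean spikes per burst, each well's post-exposure 40-min recording versus its own 40-min baseline. Rat cortical cultures, DIV 13 or 15, compounds 0.03-40 uM; DMSO is negative control, loss-of-signal fitting.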

Test [8] is described as follows: CCTE_Shafer_MEA_acute_interburst_interval_mean: CCTE's Neural Acute Assay for Mean Interburst Interval, Shafer Lab (AID 2284016).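 Also: percent change of mean interburst interval versus each well's own pre-dose baseline; curves fitted for decrease in interburst interval relative to DMSO.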 In short, it runs like this: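 Rat cortical cultures, DIV 13/15; 20 min equilibration, 40 min baseline, compound 0.03-40 uM, 40 min re-recording, 37 C. Spikes detected at 8x rms noise (300-5000 Hz band-pass). Endpoint: % change in interburst interval, fitted in loss direction vs DMSO.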

The nature of test [9]: CCTE_Shafer_MEA_acute_burst_percentage_mean: CCTE's Neural Acute Assay for Percentage of Spikes in a Burst, Shafer Lab (AID 2284017).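 As to AC50: curve fitted for loss of signal so potency reflects decreased burst percentage.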 In outline:
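Rat cortical cultures, DIV 13/15, 37 C. Spikes detected at 8x rms noise (300-5000 Hz band-pass). Burst spikes/total spikes averaged across electrodes per well; % change post- vs pre-treatment (40 min each), loss-of-signal fit vs DMSO.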

Test [10] is described as follows: CCTE_Shafer_MEA_acute_per_network_burst_spike_number_mean: CCTE's Neural Acute Assay for Average Number of Spikes in a Network Burst, Shafer Lab (AID 2284019).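 As to AC50: curve fitted for loss of signal so actives reduce spikes per network burst.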 In short, it runs like this: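 Percent change from baseline in mean spikes per network burst, spikes detected at 8x rms noise. Each compound at 0.03-40 uM in at least three wells of rat cortical cultures, recorded 40 min before and 40 min during exposure.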

Test [11] can be described thus: CCTE_Shafer_MEA_acute_per_network_burst_spike_number_std: CCTE's Neural Acute Assay for Standard Deviation of Number of Spikes in a Network Burst, Shafer Lab (AID 2284020).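 Also: fitted for decrease in spike-number SD versus DMSO so actives lower it.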 In outline: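 Endpoint: percent change from 40 min baseline in standard deviation of spikes per network burst, after 40 min compound exposure (0.03-40 uM, 37 C). Cortical rat neurons on MEA at DIV 13 or 15; spikes detected at 8x rms noise, 300-5000 Hz band-pass.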

Test [12] in a line: CCTE_Shafer_MEA_acute_network_burst_percentage: CCTE's Neural Acute Assay for Percentage of Network Bursts, Shafer Lab (AID 2284022).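 Also: curves fitted for loss so actives lower network burst percentage.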 In outline:
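Readout is the fraction of spikes falling in network bursts, expressed as per-well percent change from a 40-min pre-exposure baseline. Primary rat cortical neurons on MEA were exposed to 0.03-40 uM compound on DIV 13 or 15 and recorded for 40 min at 37 C.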

Test [13] is described as follows: CCTE_Shafer_MEA_acute_cross_correlation_area: CCTE's Neural Acute Assay for Area of Cross Correlation, Shafer Lab (AID 2284024).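 Also: rat primary cortical neuron networks on 48-well MEA at DIV 13 or 15 with 40 min exposure; area under pooled inter-electrode spike cross-correlation near zero lag as percent change from own baseline; curves fitted for loss of cross-correlation area so actives lower synchrony.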 In outline: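 Plates equilibrated 20 min at 37 C, then 40 min baseline was recorded, compound was added (0.03-40 uM), and a further 40 min was recorded. Wells needed ≥10 active electrodes (≥5 spikes/min) on exposure day.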
The nature of test [14]: CCTE_Shafer_MEA_acute_cross_correlation_HWHM: CCTE's Neural Acute Assay for Cross Correlation at Half Width at Half Maximum, Shafer Lab (AID 2284026).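 Also: percent change per well from pre-dose baseline in spike cross-correlogram half width; hits are a decrease in cross-correlogram half width relative to DMSO.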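 As to outcome: spontaneous network firing of rat primary cortical neurons on multiwell microelectrode arrays.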 In short, it runs like this:
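Rat cortical neuron cultures on microelectrode arrays were equilibrated 20 min at 37 C, recorded 40 min at baseline, then 40 min after compound addition (0.03-40 uM, ≥3 wells). Spikes were detected at 8x rms noise after 300-5000 Hz band-pass filtering.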

A short description of test [15]: CCTE_Shafer_MEA_acute_synchrony_index: CCTE's Neural Acute Assay for Synchrony, Shafer Lab (AID 2284027).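 Also: network synchrony index of spontaneous spiking in primary rat cortical neurons on MEAs; fitted for loss of signal so actives lower synchrony relative to DMSO.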 In outline:
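The synchrony index is taken as percent change per well between a 40 min baseline and a 40 min recording with compound (0.03–40 uM), at 37C. Rat cortical cultures on multiwell MEAs at DIV 13 or 15, spike threshold 8× rms noise.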

Test [16] is described as follows: CCTE_Deisenroth_AIME_96WELL_CTox_Active: Cytotoxicity Assessment (CTOX) in CCTE's 96-well Estrogen Receptor Transactivation Assay with AIME metabolic competence (metabolism positive), Deisenroth Lab (AID 2284028; active = hit-call score of the fitted dose curve at least 0.9, where 1 is the maximum). In short, it runs like this:
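Cytotoxicity in VM7Luc4E2 breast cells after 24 h exposure to medium from a 2 h metabolic pre-incubation with induced rat hepatic S9 in alginate microspheres; fluorescent live-cell protease readout, 10-point series 0.002–200 uM, n=4.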

Test [17] in a line: CCTE_Deisenroth_AIME_96WELL_CTox_Inactive: Cytotoxicity Assessment (CTOX) in CCTE's 96-well Estrogen Receptor Transactivation Assay without AIME metabolic competence (metabolism negative), Deisenroth Lab (AID 2284029; active = hit-call score of the fitted dose curve at least 0.9, where 1 is the maximum). In outline: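 Metabolism-negative mode: alginate-water lids without rat S9, 2 h pre-incubation of 10-point series (0.002 - 200 uM). Conditioned medium on VM7Luc4E2 cells 24 h; loss of fluorescent live-cell protease signal marks cytotoxicity.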

SMILES strings stand for the structures. “And” between values parts separate entries of the source, which are not always exact repeats. Identical values can stand only once. Inconclusive results are not listed. A structure can be active in one record and inactive in another. The source made the active and inactive calls. The calls were made as follows, unless noted: active = hit-call score of the fitted dose curve at least 0.9, where 1 is the maximum; inactive = score below 0.9.

As for `CCCCCCCCCC(=O)OCC`, the outcome in test [1] and in test [2] was inactive.
Consider `Cc1ccc(C(C)(C)O)cc1`, for which the outcome in [1] and in [2] was inactive.
What is called AC50 is the concentration giving half of the maximal activity seen. As to `CCCCN(CCO)CCO`, the call in [3], in [4], in [5], in test [6], in test [7] and in test [9] was inactive. The result in [11], in test [13], in test [14] and in [15] was inactive. Also, the AC50 was 24.1 µM (active) in test [8], 15 µM (active) in [10] and 15 µM (active) in test [12].
With `CCCc1ccc(O)cc1`, the outcome in [1] and in [2] was inactive.
As for `COC(=O)C(C)Oc1ccc(Oc2ncc(C(F)(F)F)cc2Cl)cc1` (centres undefined), the outcome in [1] and in test [2] was inactive.
For the molecule `COc1ccc2[nH]cc(CCNC(C)=O)c2c1`, the result in [1] and in [2] was inactive.
In the case of `CC12CCC(C1)C(C)(C)C2O` (centres undefined), the outcome in [1] and in test [2] was inactive.
On to `CC(=O)c1ccc(C)cc1`, for which the AC50 in [3], in test [4] and in test [5] was 3 nM (active) in each case. In addition, the molecule was called inactive in test [6], in test [7], in [8], in test [9], in [10] and in [11]. Moreover, the molecule was called inactive in test [12], in [13], in [14] and in test [15].
Turning to `c1ccc(OCCOc2ccccc2)cc1`, the call in test [3], in test [4], in [1], in test [2], in [5] and in test [6] was inactive. In addition, the result in test [7], in test [8], in test [9], in test [10], in test [11] and in test [12] was inactive. Moreover, the call in test [13], in [14] and in test [15] was inactive.
With `CC(C)CCCC(C)(C)O`, the molecule was classed as inactive in [3], in [4], in test [5], in test [6], in test [7] and in test [8]. Besides, the molecule was called inactive in test [9], in [10], in test [11], in test [12], in [13] and in test [14]. Besides, in test [15], the call was inactive.
Take `N[C@@H](CCC(=O)O)C(=O)O`: the call in test [3], in test [4], in test [5], in [6], in test [7] and in test [8] was inactive. For the same molecule, the outcome in test [9], in test [10], in test [11], in [12], in test [13] and in [14] was inactive. Further, the outcome in test [15] was inactive.
For `CN(C)C`, the result in test [1] and in test [2] was inactive.
Turning to `OC[C@H]1O[C@@H](O[C@H]2[C@H](O)[C@@H](O)[C@H](O)O[C@@H]2CO)[C@H](O)[C@@H](O)[C@H]1O`, the outcome in [1] and in [2] was inactive.
Take `CC(O)COCC(C)O` (centres undefined): the result in [1] and in test [2] was inactive.
As to `O=C(O)c1cc2ccccc2cc1O`, the outcome in test [1] and in [2] was inactive.
For the molecule `COC(=O)c1ccc(C(=O)OC)cc1`, the result in test [1] and in test [2] was inactive.
Regarding `CNC(=C[N+](=O)[O-])NCCSCc1ccc(CN(C)C)o1`, in test [1], the result was inactive.
As to `Cc1ccncc1`, the result in [1] and in test [2] was inactive.
For `OCC=Cc1ccccc1`, the outcome in test [1] and in [2] was inactive.
With `CCCCOCCOCCO`, the outcome in test [3], in test [4], in test [1], in [2], in [5] and in test [6] was inactive. For the same molecule, the call in test [7], in test [8], in [9], in [10], in test [11] and in [12] was inactive. For the same molecule, the molecule was called inactive in [13], in test [14] and in [15].
`CC/C(=C(\c1ccccc1)c1ccc(OCCN(C)C)cc1)c1ccccc1`: the AC50 in test [3] is 2.73 µM (active) and 4.6 µM (active); in test [4], 2.73 µM (active) and 4.63 µM (active); in [1], 67.3 µM (active); in [5] it was 2.79 µM (active) and 4.2 µM (active); in [7], 18.3 µM (active); in [8], 3.74 µM (active). Further, the concentration at half-maximal activity (AC50) in test [9] is 18.3 µM (active) and 15.8 µM (active); in [11], 18.3 µM (active); in test [12] it was 18.3 µM (active) and 13.2 µM (active); in test [14], 16.4 µM (active); in [15], 14.8 µM (active); in test [16], 7.84 µM (active). For the same molecule, in test [17], the AC50 is 74.1 µM (active). Further, the outcome in test [1], in test [2], in test [6], in test [7], in test [8] and in [10] was inactive. Also, the molecule was called inactive in test [11], in [13], in test [14] and in [15].
Turning to `CCCO[Si](OCCC)(OCCC)OCCC`, the molecule was called inactive in test [3], in [4], in test [5], in test [6], in [7] and in [9]. Moreover, the result in test [10], in test [11], in test [13] and in test [15] was inactive. The figures for the half-maximal activity concentration (AC50) in test [8], in test [12] and in [14] were 15 µM (active), 2.98 µM (active) and 0.0212 µM (active), respectively.
For `CN(C)C(=O)Nc1ccccc1`, the outcome in [1] and in [2] was inactive.
Consider `O=C1OC2(c3ccc(O)cc3Oc3cc(O)ccc32)c2ccccc21`, for which the outcome in test [1] was inactive. Also, in test [2], the AC50 is 0.171 µM (active).
Consider `O=C(c1ccc(OCCN2CCCCC2)cc1)c1c(-c2ccc(O)cc2)sc2cc(O)ccc12`, for which the AC50 in test [3] was 14300 nM (active); in test [4] it was 14100 nM (active); in test [5], 11200 nM (active); in [9] it was 32.5 µM (active); in test [10] it was 4.05 µM (active); in test [11], 33.9 µM (active). Also, the AC50 in test [14] is 32.7 µM (active); in [15], 36.8 µM (active). Also, the outcome in test [1], in test [2], in test [6], in test [7], in test [8] and in test [12] was inactive. In addition, the outcome in test [13] was inactive.
